Hits are enriched below; roughly 19% of the tested compounds scored in any of these assays.
HepG2 tox-1 – counter-screen for TGF-b inhibitors: cytotoxicity in HepG2 cells; HepG2 CAGA-GFP viability, ATP luminescence, 18 h; Potency, µM (doses to about 46.1 µM), inactives show top-dose activity change, negative = cytotoxicity, usual class: cytotoxic; 410,000 tested, 0.76% active; also: potency is read from the fitted curve at half-maximal effect
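CellTiter-Glo luminescence gave cytotoxicity after 18 hours at 37 degrees C. The cells were HepG2 CAGA-GFP in 1% FBS DMEM, stimulated with 500 pg/mL TGF-beta after compound addition. %Activity was normalised to no-cell wells (complete cell-killing) and DMSO (no toxicity), and curves were fitted and classified.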
TGFb inhibitor – TGF-b pathway inhibition; HepG2 CAGA-GFP TGF-b/SMAD3 reporter, GFP fluorescence, 18 h; TGF-beta stimulated, 500 pg/mL final; Potency, µM (titrated, usually from 46.1 µM), inactives show at the top dose activity, negative = inhibition, usual class: inhibitors; 410,000 tested, 1.2% active; also: potency is read from the fitted curve at half-maximal effect; % is scaled to controls: 0 for no effect and ±100 for the full control effect; nearly all actives have a fitted effect of over 65% in size
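Inhibition was scored as loss of TGF-beta-induced (500 pg/mL final, 18 hours, 37 degrees C) GFP in HEPG2 cells carrying a CAGA-GFP reporter, in DMEM with 1% FBS. Well GFP was summed per cell; Activity was normalised to unstimulated and stimulated DMSO wells, then concentration-response fitting.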
ASM inhibitor – blocks human secretory acid sphingomyelinase | P17405 | 340,000 tested, 0.006% active | placental ASM, HMU-PC fluorogenic substrate, 60 min | Potency, µM (titrated, usually from 57.5 µM), for inactives: top-dose activity change, negative = inhibition, most hits filed as inhibitors; also: potency is read from the fitted curve at half-maximal effect
Target sequence (P17405 47-631 limits assumed): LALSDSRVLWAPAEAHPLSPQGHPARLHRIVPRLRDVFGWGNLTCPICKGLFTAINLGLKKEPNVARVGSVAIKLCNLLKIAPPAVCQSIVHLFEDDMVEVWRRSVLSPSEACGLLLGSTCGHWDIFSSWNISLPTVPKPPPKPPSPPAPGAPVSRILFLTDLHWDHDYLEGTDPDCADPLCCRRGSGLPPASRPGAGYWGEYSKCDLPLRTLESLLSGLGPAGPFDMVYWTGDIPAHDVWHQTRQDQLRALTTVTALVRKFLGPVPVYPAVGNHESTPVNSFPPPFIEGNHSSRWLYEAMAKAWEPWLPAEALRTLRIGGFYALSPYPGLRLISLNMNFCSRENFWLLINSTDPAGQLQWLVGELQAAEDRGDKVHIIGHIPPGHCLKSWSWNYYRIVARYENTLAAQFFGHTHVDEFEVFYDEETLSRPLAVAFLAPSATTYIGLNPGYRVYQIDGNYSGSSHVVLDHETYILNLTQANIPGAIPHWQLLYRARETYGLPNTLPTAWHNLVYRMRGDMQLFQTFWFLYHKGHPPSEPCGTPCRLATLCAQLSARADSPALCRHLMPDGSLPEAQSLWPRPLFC
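Fluorogenic HMU-PC substrate (9 uM final) is turned over by placental ASM in 60 min at 37 C after a 10 min compound preincubation. Reaction ended by alkaline stop (pH 10), with fluorescence read at 386/447 nm.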
IL-1B inflam inh – inflammasome signaling inhibition, IL-1 beta readout. activity change, % at 57.5 µM. THP-1 LPS/ATP IL-1B secretion, AlphaLISA, 16 h; hits give low values. AID 743279. 360,000 tested, 4.7% active; in the data active = activity change below about -50%; inconclusive = mostly about -30% to -49%; also: % is scaled to controls: 0 for no effect and ±100 for the full control effect
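Secreted IL-1B measured by AlphaLISA bead assay after 16 h compound exposure of THP-1 cells; compounds (final up to 57.5 uM) added 1 h before LPS (250 ng/mL) and ATP (1.25 mM) stimulation; lower signal means less secretion.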
TDP1 cell CPT – growth inhibition of DT40 Tdp1-/-;hTDP1 cells with camptothecin (screen for TDP1 inhibitors); Potency, µM (titrated, usually from 46.2 µM), for the others: at the top dose activity change, negative = growth inhibition, hits mostly inhibitors; AID 686979; 420,000 tested, 12% active; chicken DT40 Tdp1-/-;hTDP1 cells + 20 nM CPT, ATP luminescence, 48 h; also: potency is read from the fitted curve at half-maximal effect; % is scaled to controls: 0 for no effect and ±100 for the full control effect; nearly all actives have a fitted effect of over 55% in size
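Chicken DT40 Tdp1-/- cells complemented with human TDP1, 400 cells/well, exposed to compounds plus 20 nM camptothecin for at least 48 h at 37 C; viability read as ATP content by CellTiter-Glo luminescence.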
TDP1 cell noCPT – qHTS for Inhibitors of human tyrosyl-DNA phosphodiesterase 1 (TDP1): qHTS in cells in absence of CPT; DT40 Tdp1-/- hTDP1 cells, no CPT, ATP luminescence, 48 h; Potency, µM (series often up to 46.2 µM), inactives show at the highest dose activity change, negative = growth inhibition, actives largely listed as inhibitors; 420,000 tested, 15% active; AID 686978, 2013; also: potency is read from the fitted curve at half-maximal effect; % is scaled to controls: 0 for no effect and ±100 for the full control effect; nearly all actives have a fitted effect of over 55% in size
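Stably hTDP1-transfected Tdp1-null chicken DT40 cells were treated with library compounds minus camptothecin and grown for at least 48 hr at 37 °C, after which cellular ATP was quantified by luminescence.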
TGFb confirm – confirmation of TGF-b signaling inhibitors in HepG2 reporter cells; shares compounds with TGFb inhibitor; Potency, µM (top dose mostly 46.1 µM), for inactives: top-dose activity, negative = inhibition, usual class: inhibitors; 1,600 tested, 63% active; HepG2 CAGA-GFP TGF-b reporter, GFP fluorescence, 18 h; cells stimulated with TGF-beta, 500 pg/mL; also: potency is read from the fitted curve at half-maximal effect; % is scaled to controls: 0 for no effect and ±100 for the full control effect; nearly all actives have a fitted effect of over 65% in size
HepG2 tox-2 – counter-screen for TGF-b inhibitors: cytotoxicity in HepG2 cells; shares compounds with TGFb inhibitor; HepG2 CAGA-GFP viability, ATP luminescence, 18 h; cells stimulated with TGF-beta, 500 pg/mL; Potency, µM (titrated, usually from 46.1 µM), without a hit: at the highest dose activity, negative = cytotoxicity, usual class: inhibitors; 1,600 tested, 27% active; AID 720535; also: potency is read from the fitted curve at half-maximal effect; % is scaled to controls: 0 for no effect and ±100 for the full control effect; nearly all actives have a fitted effect of over 70% in size
TGFb CCL64 inh – TGF-b inhibition, CCL64 orthogonal assay; shares compounds with TGFb inhibitor; CCL64 CAGA-GFP reporter, TGF-b stimulated, GFP fluorescence, 18 h; Potency, µM (doses to about 46.1 µM), for inactives: at the top dose activity, negative = inhibition, hits mostly inhibitors; 1,600 tested, 41% active; AID 720536; also: potency is read from the fitted curve at half-maximal effect; nearly all actives have a fitted effect of over 65% in size
TGFb COP inh – validation of TGF-b inhibitors in HepG2 COP promoter reporter | Potency, µM (series often up to 46.1 µM), for inactives: at the highest dose activity, negative = inhibition, most hits filed as inhibitors | shares compounds with TGFb inhibitor | 1,600 tested, 3% active | HepG2 COP-GFP TGF-b reporter, GFP fluorescence, 18 h; cells stimulated by added recombinant TGF-beta; also: potency is read from the fitted curve at half-maximal effect; nearly all actives have a fitted effect of over 70% in size
* hit, by the source's call; ? = inconclusive; . = not tested or not shown; ! = repeats disagree; [ ] = dose if it differs, or a comment. Unless noted, calls follow the shape of the dose curve; as a rule, active = well fitted curve in the direction sought with a large enough effect; inconclusive = small, poorly fitted or top-dose-only effect, or another doubt; inactive = no such curve, though single readings can be large; an effect the other way counts as inactive or inconclusive.

SMILES	HepG2 tox-1	TGFb inhibitor	ASM inhibitor	IL-1B inflam inh	TDP1 cell CPT	TDP1 cell noCPT	TGFb confirm	HepG2 tox-2	TGFb CCL64 inh	TGFb COP inh
O=C1CCCC2=C1C(c1ccncc1)c1c(nc(SCc3ccccc3Cl)[nH]c1=O)N2 (stereo not drawn)	-12.5%	0.0%	35.6%	-21.1	-15.6%	-23.3%	.	.	.	.
Cc1ccc(-c2csc(Cc3nc(-c4cc5ccccc5oc4=O)cs3)n2)cc1	-15.5%	?	-0.1%	-27.1	18.4µM*	23.1µM*	?	-16.2%	5.3%	-1.0%
COc1ccc(OC)c(S(=O)(=O)NCC(c2ccc(N(C)C)cc2)N2CCOCC2)c1 (stereo not drawn)	-20.0%	-40.3%	.	.	-21.9%	-18.7%	.	.	.	.
Cc1oc(-c2ccccc2NC(=O)C2CCCO2)nc1CNC(=O)c1cc(F)c(F)cc1F (stereo not drawn)	.	.	.	.	-15.8%[9.04 µM]	-1.4%	.	.	.	.
Cc1cccc(CNC(=O)C2CCN(S(=O)(=O)c3cccc4nonc34)CC2)c1	0.9%	3.8%	.	.	-11.7%	-6.5%	.	.	.	.
CC(=NNC(=S)N1CCCC1)c1ccccn1	-22.1%	?	.	77.0	-82.6%	-90.0%	?	?	?	-14.0%
CC(C)c1ccc(/C=C(\c2nc3ccccc3[nH]2)S(=O)(=O)c2ccccc2)cc1	10µM*	7.94µM*	-3.0%	-103.3*	4.61µM*	4.61µM*	16.4µM*	10.3µM*	4.61µM*	-17.1%
CN(CCOc1ccccc1)C(=O)C1CCN(C(=O)c2ccc(F)cc2)CC1	0.0%	?	2.9%	10.2	?	?	-16.3%	9.6%	-3.5%	11.7%
COc1ccc(-c2[nH]c(-c3cc(OC)c4c(c3)OCO4)nc2-c2ccccc2)cc1	3.8%	?	?	-16.7	?	?	13µM*	?	?	35.6%
Cc1ccc(S(=O)(=O)N(CC(=O)Nc2ccc(Cl)c([N+](=O)[O-])c2)C2CCCCC2)cc1	-13.6%	10µM*	-12.9%	-2.8	?	?	?	-22.5%	?	28.2%
O=C1C=C(N2CCN(c3ccccn3)CC2)C(=O)c2c(O)ccc(O)c21	-92.1%	7.08µM*	0.0%	-15.1	1.46µM*	4.11µM*	4.61µM*	9.2µM*	?	-9.5%
CCn1c(/C=C/c2cc(Br)ccc2O)nc2ccccc2c1=O	-43.3%	10µM*	37.1%	-57.6*	?	?	?	?	-3.0%	23.6%
CC1CCN(C(=S)Nc2ccc(F)cc2)CC1	7.1%	1.6%	-8.6%	-8.8	?	?	.	.	.	.
O=C(N/N=C/c1ccccn1)C1CC1	3.5%	7.9%	4.0%	40.3	1.2%	-13.0%	.	.	.	.
Oc1[nH]c(=S)sc1C=C1N=c2ccccc2=N1	-12.8%	-0.6%	4.6%	.	-2.4%	-24.8%	.	.	.	.
Cc1ccc(NC2CCCN(C(=O)C3CCCCC3)C2)cc1C (stereo not drawn)	-10.0%	-21.9%	0.4%	7.9	-20.3%	?	.	.	.	.
COc1cc(OC)cc(C(=O)N[C@H](C(=O)OCc2cc(=O)oc3cc(C)ccc23)C(C)C)c1	-0.5%	?	-7.9%	1.5	?	?	?	-4.9%	-12.3%	11.8%
CC1Sc2ccc(S(=O)(=O)CCC(=O)N3CCN(c4cccc(Cl)c4)CC3)cc2NC1=O (stereo not drawn)	-14.2%	15.8µM*	-7.3%	0.0	13µM*	7.31µM*	18.4µM*	?	?	25.7%
CC(C)C(=O)N1CCN(c2ccc(NC(=O)c3ccc([N+](=O)[O-])o3)cc2Cl)CC1	-55.5%	7.94µM*	-2.9%	-105.0*	1.16µM*	2.06µM*	5.8µM*	20.6µM*	?	-6.8%
CC(=O)c1cccc(NC(=O)c2cc(=O)c3ccccc3o2)c1	0.0%	23.4%	-1.9%	15.8	-6.2%	?	.	.	.	.
COc1ccc2nc(SCC(=O)Nc3cc(OC)c(OC)cc3C(=O)O)c(C)cc2c1	-0.7%	-2.4%	9.9%	35.4	0.6%	-10.2%	.	.	.	.
CCCCC(CC)C(=O)Nc1ncc([N+](=O)[O-])s1 (stereo not drawn)	1.9%	11.2µM*	-2.3%	-79.1*	?	?	7.31µM*	?	?	64.8%
CCOc1ccc(C2=Nn3c(nnc3-c3ccccc3OC)SC2)cc1	-23.5%	10µM*	-10.4%	121.0	0.206µM*	0.184µM*	0.231µM*	-7.9%	0.461µM*	-5.9%
O=[N+]([O-])c1ccc(NS(=O)(=O)c2ccc(Cl)c(Cl)c2)cc1	-8.6%	10µM*	.	-27.0	9.2µM*	10.3µM*	10.3µM*	7.31µM*	?	82.3%
CC1(C(=O)NS(=O)(=O)c2ccccc2Cl)CCN1C(=O)CCc1ccc(Cl)cc1Cl (stereo not drawn)	5.4%	3.4%	.	0.0	-24.5%	-13.2%	.	.	.	.
CCN1CCN(Cc2ccc(NC(=O)c3cc(NC(=O)c4cncc(-c5ccc(C#N)cc5)c4)cc(OC)c3)cc2C(F)(F)F)CC1	2µM*!	5.62µM*	-22.8%	-58.6*	2.31µM*	2.59µM*	?	16.4µM*	25.9µM*	?
CCOC(=O)c1c(C)[nH]c(C(=O)CN2C(=O)NC(C)(C)C2=O)c1C	9.4%	2.7%	-1.4%	-9.4	3.8%	-1.5%	.	.	.	.
O=S(=O)(c1ccc2nc(SCc3ccc(Cl)cc3)[nH]c2c1)N1CCOCC1	-18.9%	10µM*	-29.8%	-25.2	-20.7%	-8.7%	11.6µM*	-23.4%	?	20.0%
Cc1ccn2c(c1)nc(=O)c1cc(S(=O)(=O)N3CCCCC3)c(Cl)cc12	-5.1%	3.2%	.	.	.	.	.	.	.	.

Compound activity: PubChem, National Center for Advancing Translational Sciences (NCATS)
